Source: article PMC4552634, “A New Set of Chemical Starting Points with Plasmodium falciparum Transmission-Blocking Potential for Antimalarial Drug Discovery” (PLoS ONE, 2015)
Among all 13,000 compounds or so, about 3,200 (25%) showed an effect of 50% or more. This is one part of the list.

Tested on: P. falciparum stage V gametocytes
Design: BacTiter-Glo ATP luminescence viability of purified stage V gametocytes in 384-well plates, per cent inhibition versus DMSO
Details: 48 h, 5 µM; inhibitor

| SMILES | % Inhibition |
| --- | --- |
| CCCSc1nc2c(c(=O)n1CCc1ccccc1)C1(CCCC1)Cc1ccccc1-2 [TCMDC-123890] | -17.67% |
| CN(C)CCOc1cc(NC(=O)Nc2ccc(-c3ccncc3)c3ccccc23)ccc1I [TCMDC-139118] | 23.38% |
| Cc1cc(OCC2CCCN(c3ncc(C(=O)NC4CC4)cc3Cl)C2)ccc1F (centres unmarked) [TCMDC-134314] | 18.53% |
| CCC[C@@H]([C@@H](CC1CCCCC1)C(=O)N[C@@H](CCOC(=O)NCC)C(=O)Nc1nccs1)N(O)C=O [TCMDC-138145] | 41.2% |
| N#Cc1cccc(CN2CCCN(Cc3cccc(C(=O)Nc4ccc(Cl)cc4)c3)CC2)c1 [TCMDC-135962] | -1.409% |
| Cc1cccc2[nH]c(-c3cccc(-c4cccc(NC(=O)c5cccnc5Cl)c4)c3)nc12 [TCMDC-136839] | 42.83% |
| Cc1cccc(C)c1CNc1ccnc2cc(Br)ccc12 [TCMDC-132168] | -25.57% |
| Cc1cc2c(cc1C(F)(F)F)N(C(=O)Nc1cc(C(=O)NCCN(C)C)cc(C(F)(F)F)c1)CC2 [TCMDC-139884] | 20.84% |
| O=C(Nc1cccc(-c2cccc(-c3nc4ccc(F)cc4[nH]3)c2)c1)c1csnn1 [TCMDC-136899] | 16.2% |
| O=C(Nc1ccc(-c2ccc(-c3nc4ccccc4[nH]3)s2)cc1)Nc1ccsc1 [TCMDC-133219] | 69.14% |
| COc1cc(CC2c3cc(O)c(Cl)cc3CCN2C)c(OC)cc1C (centres unmarked) [TCMDC-137434] | 71.2% |
| CC(C)COc1ccc(Cl)cc1Cc1ccc(-c2nc3ccc(N4CCN(C)CC4)cc3[nH]2)o1 [TCMDC-136709] | 31.86% |
| COc1ccc(CNCc2ccc(F)cc2)cc1-c1ccc(S(=O)(=O)NCCN2CCCC2)s1 [TCMDC-132297] | 108.7% |
| Nc1ccc(-c2csc(Nc3ccncc3)n2)cc1 [TCMDC-138715] | -22.32% |
| Cc1cc(-c2ccc(CNCc3ccsc3)cc2)ccc1S(=O)(=O)NCCN1CCCC1 [TCMDC-132292] | 94.64% |
| OC(CNCc1cccc(Oc2ccc(Cl)cc2)c1)c1cccc(C(F)(F)F)c1 (centres unmarked) [TCMDC-140301] | -22.32% |
| COc1ccc(-c2cnc3ccc(NCc4ccc(S(N)(=O)=O)cc4)nn23)cn1 [TCMDC-136688] | 73.26% |
| CN1CCC(N2CCN(c3ccc4c(=O)nc(CCc5cccc(F)c5F)n(CC(=O)N(C)Cc5ccc(-c6ccc(C(F)(F)F)cc6)cc5)c4n3)CC2)CC1 [TCMDC-136512] | 105.9% |
| Cc1cc(N(C)C)nc(Nc2ccc(NC(=O)c3cccc(F)c3)cc2)n1 [TCMDC-124724] | 10.45% |
| N#Cc1cccc(COC(=O)C2=C(COc3ccccc3Cl)NC(=O)NC2c2c[nH]c3cnccc23)c1 (centres unmarked) [TCMDC-136331] | 5.465% |
